Here are results for 5 compounds from PubChem BioAssay AID1443 (Sanford-Burnham Center for Chemical Genomics, 2008).

Out of some 220,000 compounds screened, about 880 (0.4%) were called active. The entries come from a sample that favours actives as a whole. Values without a mark were called inactive.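 The calls were made as follows: active = cell killing above 50% in the first pass at 4 µM, then a duplicate retest at 5 µM averaging 50% or more; inactive = the rest.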

This experiment is described as follows: compounds killing PPC-1 cancer cells with TRAIL present, primary screen, TRAIL potentiator project, ATPLite luminescence, uHTS (AID 1443).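 Also: plate controls were cells with TRAIL plus DMSO for no effect and medium-only wells lacking cells for full effect.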 The note with it: PPC-1 cells + TRAIL, ATPLite viability luminescence, hits give high values; at 4 µM unless noted.
As for `O=C1CC(=O)N(Cc2ccccc2)C(=O)N1CCCCCCN1C(=O)CC(=O)N(Cc2ccccc2)C1=O`, the cell killing (% activity) is 12.3%.
As for `COc1cccc(-c2nc3ccc(N4CCN(C)CC4)cc3[nH]2)c1`, the cell killing (% activity) was 85.4% [at 5 µM] (active).
The same measure for `COc1ccc(C2N3CC(C)(C)CN23)cc1` (stereo not given): 15.2%; for `CN1CCN(c2cc(N3CCNCC3)ccc2[N+](=O)[O-])CC1`: 3.5%; for `Cc1nc2ccc(N3CCN(C)CC3)cc2nc1C`: -0.5%.
